# Assay outcomes as filed in PubChem.
# Most compounds without a hit are left out; they make up all but 7.4% or so of the library.
# Rab9 promoter act: activates the Rab9 promoter; Potency, µM (highest dose often 9.22 µM), for the others: at the highest dose activation, negative = inhibition, actives largely listed as activators; AID 485297; hit rate 2.8% among 320,000; Huh7 Rab9 promoter-luciferase reporter, luminescence, 24 h; further: % of control where 0% means no effect; nearly all actives have a fitted effect of over 60% in size
#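 Stable Rab9-luc Huh7, 1500 cells/well, 2 h settle; cmpd in DMSO, 24 h, 37 °C/5% CO2; luciferase reagent 10 min RT; luminescence.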
# SMN2 splice up: SMN2 splice variant enhancement; HEK293 SMN2-luciferase splicing reporter, luminescence, 30-36 h; Potency, µM (doses to about 46.1 µM), for inactives: at the top dose activity change, positive = activation, usual class: activators; hit rate 2.8% among 210,000; further: % of control where 0% means no effect; nearly all actives have a fitted effect of over 55% in size
#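 HEK293 cells carry an SMN2 […]–luciferase reporter in which exon 7 inclusion puts luciferase in frame. Cells were plated 10-12 h before compound addition, then incubated 30-36 h at 37C. ONE-Glo luminescence was read; sodium butyrate at 4.5 mM final served as control.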
# FLuc counter: counter-screen for miR-21 project: firefly luciferase inhibitors or activators; purified FLuc, Km substrates, luminescence inhibition; Potency, µM (titrated, usually from 57.5 µM), for the others: at the highest dose activity change, negative = inhibition, hits mostly inhibitors; hit rate 6.9% among 360,000; AID 588342;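 further: plate controls were vehicle for no effect and reference inhibitor for full effect; nearly all actives have a fitted effect of over 55% in size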
# Target sequence (P08659 whole entry, looked up): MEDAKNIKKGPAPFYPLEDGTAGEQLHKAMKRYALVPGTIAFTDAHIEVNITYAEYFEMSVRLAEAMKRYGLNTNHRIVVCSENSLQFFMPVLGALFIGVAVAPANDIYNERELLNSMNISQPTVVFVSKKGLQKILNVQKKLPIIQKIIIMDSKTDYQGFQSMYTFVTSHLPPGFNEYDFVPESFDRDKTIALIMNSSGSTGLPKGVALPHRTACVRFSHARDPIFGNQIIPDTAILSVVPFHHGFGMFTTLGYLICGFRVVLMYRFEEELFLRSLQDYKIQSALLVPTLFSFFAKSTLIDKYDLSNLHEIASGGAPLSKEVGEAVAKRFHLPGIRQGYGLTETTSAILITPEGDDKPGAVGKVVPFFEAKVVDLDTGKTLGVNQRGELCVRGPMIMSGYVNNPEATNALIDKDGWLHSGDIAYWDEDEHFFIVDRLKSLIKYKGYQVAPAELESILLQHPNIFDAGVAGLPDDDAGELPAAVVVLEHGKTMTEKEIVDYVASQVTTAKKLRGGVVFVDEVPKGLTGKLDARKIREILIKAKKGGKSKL
#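 Biochemical qHTS of compounds, final roughly 60 µM downward over six points, against 10 nM purified firefly luciferase using Km concentrations of substrates (10 uM D-luciferin, 10 uM ATP) in Tris acetate pH 7.5 buffer; luminescence output.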
# NPC1 promoter act: activates the NPC1 promoter; Huh7 NPC1 promoter luciferase reporter, 24 h; Potency, µM (series often up to 9.22 µM), for inactives: top-dose activation, usual class: activators; hit rate 2.4% among 320,000; further: % of control where 0% means no effect; nearly all actives have a fitted effect of over 60% in size
#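 Huh7 reporter cells (NPC1 promoter driving luciferase) are dosed with compound for 24 h at 37 °C, 5% CO2; luciferase detection reagent is then added and luminescence measured after 10 min at ambient temperature.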
# ELG1 genotoxic: induces genotoxicity in HEK293T cells with luciferase-tagged ELG1; HEK293T ELG1-luciferase reporter, luminescence, 16 h; Potency, µM (doses to about 46 µM), for inactives: at the highest dose activity change, positive = activation, actives largely listed as activators; hit rate 1.3% among 330,000; further: % of control where 0% means no effect; nearly all actives have a fitted effect of over 60% in size
#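 Quantitative HTS format in 1536-well plates. HEK293T ELG1-luciferase reporter cells receive test compound and are incubated 16 hr at 37 °C, 5% CO2; ONE-Glo added, 30 min room temperature, then luminescence read.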
# * = called active by the depositor; ? = inconclusive; . = no result shown; [ ] = dose if it differs, or a comment. The call rests on the fitted dose curve; in most records, active means well fitted curve in the direction sought with a large enough effect; inconclusive means small, poorly fitted or top-dose-only effect, or another doubt; inactive means no such curve, though single readings can be large; an effect the other way counts as inactive or inconclusive. Potency means the concentration at half of the fitted maximal effect.
SMILES,Rab9 promoter act,SMN2 splice up,FLuc counter,NPC1 promoter act,ELG1 genotoxic
O=C(COc1ccccc1Cl)Nc1ccccc1OCc1cc(=O)n2ccccc2n1,.,.,19µM*,.,.
CC1(CCc2ccccc2)NC(=O)N(CC(=O)Nc2ccc3c(c2)OCCO3)C1=O (stereo not drawn),-3%,2%,4%,-6%,-5%
CCOC(=O)N1CCN(C(=O)c2cc(COc3cccc(C(C)=O)c3)on2)CC1,?,.,?,23%,13%
CCC(=O)Nc1ccc(NC(=O)Cc2ccccc2)cn1,0%,4%,3%,-1%,2%
COc1cc(C(=O)NNC(=S)NC(=O)c2ccc3c(c2)OCO3)cc(OC)c1OC,-4%,.,4%,-1%,4%
Nc1nc(N2CCN(C(=O)c3ccco3)CC2)nc2ccccc12,?,13µM*,19µM*,27%,13%
O=C(Nc1ccc(OC(F)(F)F)cc1)c1ccc2ccccc2n1,6%,-43%,?,1%,1%
O=C(/C=C/c1ccco1)NC(=S)Nc1ccccn1,2.8µM*,?,13µM*,3.2µM*,15%
O=C(O)Cn1cc(/C=N/NC(=O)c2cc3cc(Br)ccc3o2)c2ccccc21,1%,.,12µM*,1%,1%
Cc1ccc2nc(-c3ccncc3)c(Nc3ccccc3)n2c1,0%,18µM*,0%,-1%,-1%
COCCCNC(=O)CCC(=O)Nc1ccc2nc(N3CCOCC3)cc(C)c2c1,?,?,?,2%,7%
O=c1[nH]cnc2cc(-c3ccccc3)sc12,?,?,12µM*,3.5µM*,?
C=C(C)CSc1nc2c(c(=O)[nH]c(=O)n2C)n1Cc1ccccc1,-10%,.,-5%,-10%,6%
CN(C1CCCCC1)S(=O)(=O)c1ccc2c(c1)c(=O)c(C(=O)NCCc1ccc(Cl)cc1)cn2C,.,8%,2%,.,.
CCc1nnc(NC(=O)c2ccc3ccccc3n2)s1,2.5µM*,2.8µM*,13µM*,?,-15%
CCSc1nnc(NC(=O)c2ccccc2C)s1,2.5µM*,10µM*,24µM*,?,?
O=C1/C(=C/c2cccs2)COc2ccccc21,15%,-2%,1.3µM*,-2%,?
O=C(Nc1nc2ccc(Cl)cc2s1)C1CCCO1 (stereo not drawn),3.5µM*,22µM*,6.7µM*,1µM*,4.6µM*
CCCCOC(=O)c1ccc(NC(=O)c2cc(=O)c3ccccc3o2)cc1,.,4%,0%,.,.
O=C(O)CN1C(=O)/C(=C\C(Br)=C\c2ccccc2)SC1=S,14%,.,9.5µM*,8%,?
O=C(O)COc1ccccc1/C=N/NC(=O)CSc1nnc(SCc2cccc3ccccc23)s1,-4%,.,19µM*,2%,0%
CCn1cc(/C=N\NC(=O)C2(C)CC2(Cl)Cl)c(C)n1 (stereo not drawn),1%,?,-6%,-2%,-3%
COc1ccc(C(=O)NCC(c2cccnc2)N2CCc3ccccc3C2)cc1OC (stereo not drawn),.,.,0.67µM*,.,.
CCOC(=O)c1cccc(Nc2nc(C)cc(C)n2)c1,4.5µM*,?,?,?,13%
COC(=O)c1ccc(/C=C/c2ccc3cccc(OC(C)=O)c3n2)cc1,3.5µM*,16µM*,3.8µM*,4µM*,?
SMILES,Rab9 promoter act,SMN2 splice up,FLuc counter,NPC1 promoter act,ELG1 genotoxic
COC(=O)c1ccc(NC(=O)c2cccc(OC)c2)cc1,?,?,19µM*,?,?
O=C(Nc1ccc2c(c1)OCCO2)c1cccc(C(=O)Nc2ccc3c(c2)OCCO3)c1,17%[1.84 µM],.,6.7µM*,4µM*,14%
Cc1cc(C)c2nc(SCC(=O)N3CC(=O)Nc4ccccc43)c(C#N)cc2c1,-31%,-58%,12µM*,-19%,12%
Cc1[nH]n2c(=O)cc(-c3ccc(Cl)cc3)nc2c1-c1ccccc1,.,-61%,?,.,.
FC(F)(F)c1ccccc1/C=N/Nc1ccccn1,-1%,6%,?,-2%,6%
COc1cc(N)c(Cl)cc1C(=O)OCC(=O)N1CCCC1,0%,.,4%,7%,3%
COc1ccc(/C(C)=N/NC(=O)c2ccc(N(C)C)cc2)cc1,-10%,-14%,3%,-4%,2%
Cc1ccccc1-c1cc(-c2ccccc2O)on1,?,7.1µM*,1.9µM*,?,?
COc1ccc(OC)c(N/C(C)=C/C(=O)c2ccccc2)c1,3.5µM*,188%,0.85µM*,4µM*,?
Oc1ccccc1Cc1c(O)ccc2ccccc12,-3%,.,5%,1%,0%
COC(=O)c1ccccc1S(=O)(=O)N1CCC(C(=O)N(C)CCOc2ccccc2)CC1,-5%,.,5%,-1%,1%
Cc1ccc2[nH]c3ccccc3c(=O)c2c1,17%,.,17µM*,?,14%
O=C(NCCc1ccccc1Cl)c1cc2ccccn2n1,.,.,12µM*,.,.
O=C(O)COC(=O)C1C(c2ccccc2)C(C(=O)O)C1c1ccccc1 (stereo not drawn),-4%,-3%,-1%,-2%,-1%
CCn1c(CC(=O)Nc2cccc(OC)c2)nnc1SCC(=O)Nc1nccs1,-5%,-4%,-4%,1%,-14%
CCCCCOc1ccc(C(=O)CCC(=O)Nc2ccc(NC(C)=O)cc2)cc1,7%,.,-1%,2%,2%
O=C(Nc1cccnc1)c1ccccc1-c1ccccc1,-4%,-7%,5%,0%,0%
Cc1c(-c2ncn[nH]2)sc(C#N)c1-c1ccccc1,-3%,-18%,19µM*,8%,2%
CCOC(=O)CC(NC(=O)c1cc2cc(OC)ccc2oc1=O)c1ccc(OC)cc1 (stereo not drawn),.,17%,-9%,.,.
CCc1ccc(NC(=O)CSc2nnnn2C)cc1,?,.,24µM*,?,13%[9.26 µM]
Cc1cc(NC(=O)c2ccccc2)sc1C,.,11µM*,3.4µM*,.,.
Cc1noc(C)c1C(=O)Nc1nc2ccc(S(C)(=O)=O)cc2s1,?,.,1.1µM*,?,?
O=C(CSc1ncc(-c2ccc(F)cc2)[nH]1)Nc1cccc(O)c1,3%,.,19µM*,1%,-6%
Cc1nn(C)cc1CN(C)C(=O)c1cc(-c2ccccc2)nc2ccc(Br)cc12,15%,-11%,21µM*,2%,-12%
CC(=O)O[C@H]1C[C@@H]2CCC3C(CC[C@@]4(C)[C@H]3C[C@H]([N+]3(C)CCCCC3)[C@@H]4OC(C)=O)[C@@]2(C)C[C@@H]1[N+]1(C)CCCCC1 (stereo partly drawn),.,-9%,.,.,.
SMILES,Rab9 promoter act,SMN2 splice up,FLuc counter,NPC1 promoter act,ELG1 genotoxic
c1ccc(Nc2nc(-c3ccccc3)ns2)cc1,1.3µM*,.,2.1µM*,1.8µM*,1.8µM*
Cc1ccc(-c2csc(NC(=O)COC(=O)c3cccc(S(=O)(=O)N4CCOCC4)c3)n2)cc1,2.5µM*,.,11µM*,3.2µM*,?
CNC(=O)Cn1nc(-c2ccc(C)c(S(=O)(=O)N(C)C)c2)c2ccccc2c1=O,10%,-11%,-1%,0%,-3%
Cc1ccc(S(=O)(=O)Oc2ccccc2/C=N/O)cc1,19%,9%,-6%,-4%,-1%
Clc1ccc2nc(COc3ccccc3)[nH]c2c1,?,.,12µM*,-1%,?
CC(C)(C)NC(=O)C(=O)N/N=C/c1ccc(F)cc1,2%,5%,-8%,8%,1%
